Consider seven molecules from ChEMBL document CHEMBL1961873, “Compounds: GSK PKIS; Assays: Nanosyn kinase panel” (2012).

Experiment [1] concerns the target Fibroblast growth factor receptor 4 (Homo sapiens) (UniProt P22455). The note with it: at 1 µM.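 Note: reported figure is the averaged percent inhibition of FGFR4, from the GSK PKIS kinase screening panel.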
The target of experiment [2] is Tyrosine-protein kinase Fgr (Homo sapiens) (UniProt P09769). To be noted: at 0.1 µM.
Experiment [3] has the same target. To be noted: at 1 µM.
The target in experiment [4] is Vascular endothelial growth factor receptor 1 (Homo sapiens) (UniProt P17948). The note with it: at 0.1 µM.
Experiment [5] has the same target. To be noted: at 1 µM.
Experiment [6] addresses Receptor-type tyrosine-protein kinase FLT3 (Homo sapiens) (UniProt P36888). The note with it: at 0.1 µM.
Experiment [7] has the same target. To be noted: at 1 µM.
The test system of experiment [8] is T1, Receptor-type tyrosine-protein kinase FLT3 (Homo sapiens), P36888 [D835Y].
T1 sequence (whole entry): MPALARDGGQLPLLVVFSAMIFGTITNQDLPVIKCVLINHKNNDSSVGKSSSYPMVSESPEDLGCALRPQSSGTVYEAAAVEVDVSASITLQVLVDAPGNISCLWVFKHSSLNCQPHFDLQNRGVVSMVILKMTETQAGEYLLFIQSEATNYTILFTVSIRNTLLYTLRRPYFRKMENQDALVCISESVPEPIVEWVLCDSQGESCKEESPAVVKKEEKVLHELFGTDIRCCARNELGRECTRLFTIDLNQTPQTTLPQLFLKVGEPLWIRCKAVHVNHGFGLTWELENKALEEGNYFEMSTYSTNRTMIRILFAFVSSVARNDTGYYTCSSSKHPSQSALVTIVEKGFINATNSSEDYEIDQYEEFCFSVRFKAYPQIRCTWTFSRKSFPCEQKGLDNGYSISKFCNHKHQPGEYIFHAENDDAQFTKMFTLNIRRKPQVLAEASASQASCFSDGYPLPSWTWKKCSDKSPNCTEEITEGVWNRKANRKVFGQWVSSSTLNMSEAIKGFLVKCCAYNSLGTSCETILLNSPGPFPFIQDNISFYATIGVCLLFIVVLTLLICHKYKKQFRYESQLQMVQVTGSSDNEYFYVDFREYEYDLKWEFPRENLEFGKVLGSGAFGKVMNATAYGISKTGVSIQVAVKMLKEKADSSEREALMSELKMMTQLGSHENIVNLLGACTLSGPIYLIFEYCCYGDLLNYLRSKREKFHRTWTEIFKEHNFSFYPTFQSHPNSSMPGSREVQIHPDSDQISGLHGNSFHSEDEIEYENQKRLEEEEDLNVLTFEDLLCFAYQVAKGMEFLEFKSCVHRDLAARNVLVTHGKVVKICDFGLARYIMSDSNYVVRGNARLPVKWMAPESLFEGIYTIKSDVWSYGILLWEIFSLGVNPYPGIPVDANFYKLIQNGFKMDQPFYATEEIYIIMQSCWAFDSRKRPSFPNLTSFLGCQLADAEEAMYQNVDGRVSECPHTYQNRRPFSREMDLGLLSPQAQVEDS
The note with it: at 0.1 µM.

For experiment [9], the target named is Non-receptor tyrosine-protein kinase TYK2 (Homo sapiens) (UniProt P29597). The note with it: at 1 µM.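 Note: values are mean percent inhibition of TYK2 kinase.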
Chain of Non-receptor tyrosine-protein kinase TYK2 (Homo sapiens) (P29597 whole entry): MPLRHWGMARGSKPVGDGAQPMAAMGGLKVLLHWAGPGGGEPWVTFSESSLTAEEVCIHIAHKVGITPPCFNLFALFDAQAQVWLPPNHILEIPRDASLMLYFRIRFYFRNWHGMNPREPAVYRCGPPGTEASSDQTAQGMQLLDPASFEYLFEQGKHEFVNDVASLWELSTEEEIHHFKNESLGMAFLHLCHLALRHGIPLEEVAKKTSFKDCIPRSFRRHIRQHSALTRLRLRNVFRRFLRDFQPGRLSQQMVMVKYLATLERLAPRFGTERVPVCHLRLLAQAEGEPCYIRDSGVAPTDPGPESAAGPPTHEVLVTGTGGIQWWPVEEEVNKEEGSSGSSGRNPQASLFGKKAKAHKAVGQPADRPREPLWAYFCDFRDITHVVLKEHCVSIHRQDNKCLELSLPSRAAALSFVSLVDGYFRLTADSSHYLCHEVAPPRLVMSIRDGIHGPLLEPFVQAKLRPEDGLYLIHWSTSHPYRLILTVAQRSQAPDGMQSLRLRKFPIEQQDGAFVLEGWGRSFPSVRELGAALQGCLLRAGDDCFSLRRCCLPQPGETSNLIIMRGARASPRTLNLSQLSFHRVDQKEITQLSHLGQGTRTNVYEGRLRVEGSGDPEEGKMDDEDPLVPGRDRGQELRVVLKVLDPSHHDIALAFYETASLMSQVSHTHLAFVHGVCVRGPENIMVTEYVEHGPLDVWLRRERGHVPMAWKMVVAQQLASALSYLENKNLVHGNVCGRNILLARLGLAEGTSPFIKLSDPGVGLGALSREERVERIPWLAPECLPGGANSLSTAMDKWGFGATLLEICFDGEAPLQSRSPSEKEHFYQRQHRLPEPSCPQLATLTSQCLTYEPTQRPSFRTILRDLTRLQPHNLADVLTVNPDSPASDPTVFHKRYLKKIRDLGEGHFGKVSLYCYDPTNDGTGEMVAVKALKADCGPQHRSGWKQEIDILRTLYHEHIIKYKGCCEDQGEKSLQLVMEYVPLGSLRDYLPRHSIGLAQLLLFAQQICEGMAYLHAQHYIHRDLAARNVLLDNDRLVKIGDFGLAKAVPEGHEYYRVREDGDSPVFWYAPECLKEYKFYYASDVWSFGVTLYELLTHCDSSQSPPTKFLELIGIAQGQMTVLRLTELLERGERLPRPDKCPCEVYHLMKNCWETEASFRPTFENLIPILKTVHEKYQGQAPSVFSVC
For experiment [10], the target named is T2, Tyrosine-protein kinase receptor TYRO3 (Homo sapiens) (UniProt Q06418).
T2 sequence (whole entry): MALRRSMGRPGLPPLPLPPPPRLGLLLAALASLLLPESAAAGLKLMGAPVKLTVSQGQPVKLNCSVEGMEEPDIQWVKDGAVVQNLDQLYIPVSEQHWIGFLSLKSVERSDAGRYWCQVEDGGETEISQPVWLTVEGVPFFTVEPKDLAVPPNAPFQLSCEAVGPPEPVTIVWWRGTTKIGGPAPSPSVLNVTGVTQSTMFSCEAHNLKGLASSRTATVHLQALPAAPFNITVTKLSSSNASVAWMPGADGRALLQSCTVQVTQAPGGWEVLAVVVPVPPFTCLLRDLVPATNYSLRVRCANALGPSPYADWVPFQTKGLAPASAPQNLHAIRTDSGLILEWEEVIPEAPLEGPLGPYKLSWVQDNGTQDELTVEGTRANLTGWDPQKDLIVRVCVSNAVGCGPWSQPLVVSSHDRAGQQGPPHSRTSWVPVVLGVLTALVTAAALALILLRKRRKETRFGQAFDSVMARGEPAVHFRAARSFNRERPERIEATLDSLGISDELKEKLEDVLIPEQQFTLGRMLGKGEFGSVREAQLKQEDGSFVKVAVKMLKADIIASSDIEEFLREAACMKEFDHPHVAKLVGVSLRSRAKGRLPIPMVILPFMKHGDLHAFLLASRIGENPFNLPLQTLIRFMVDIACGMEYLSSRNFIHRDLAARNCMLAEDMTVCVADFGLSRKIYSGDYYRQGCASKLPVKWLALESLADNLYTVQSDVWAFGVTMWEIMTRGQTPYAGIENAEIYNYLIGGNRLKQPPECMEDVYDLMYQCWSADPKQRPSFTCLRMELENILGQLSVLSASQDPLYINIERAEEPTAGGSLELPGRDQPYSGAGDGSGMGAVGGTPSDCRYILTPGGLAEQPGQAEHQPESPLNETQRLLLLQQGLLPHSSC
To be noted: at 0.1 µM.

Experiment [11] deals with T2, Tyrosine-protein kinase receptor TYRO3 (Homo sapiens). The note with it: at 1 µM.
Experiment [12] addresses Tyrosine-protein kinase Yes (Homo sapiens) (UniProt P07947). The note with it: at 0.1 µM.
Experiment [13] has the same target. The note with it: at 1 µM.
In experiment [14] the target is T3, Tyrosine-protein kinase ZAP-70 (Homo sapiens) (UniProt P43403).
T3 sequence (whole entry): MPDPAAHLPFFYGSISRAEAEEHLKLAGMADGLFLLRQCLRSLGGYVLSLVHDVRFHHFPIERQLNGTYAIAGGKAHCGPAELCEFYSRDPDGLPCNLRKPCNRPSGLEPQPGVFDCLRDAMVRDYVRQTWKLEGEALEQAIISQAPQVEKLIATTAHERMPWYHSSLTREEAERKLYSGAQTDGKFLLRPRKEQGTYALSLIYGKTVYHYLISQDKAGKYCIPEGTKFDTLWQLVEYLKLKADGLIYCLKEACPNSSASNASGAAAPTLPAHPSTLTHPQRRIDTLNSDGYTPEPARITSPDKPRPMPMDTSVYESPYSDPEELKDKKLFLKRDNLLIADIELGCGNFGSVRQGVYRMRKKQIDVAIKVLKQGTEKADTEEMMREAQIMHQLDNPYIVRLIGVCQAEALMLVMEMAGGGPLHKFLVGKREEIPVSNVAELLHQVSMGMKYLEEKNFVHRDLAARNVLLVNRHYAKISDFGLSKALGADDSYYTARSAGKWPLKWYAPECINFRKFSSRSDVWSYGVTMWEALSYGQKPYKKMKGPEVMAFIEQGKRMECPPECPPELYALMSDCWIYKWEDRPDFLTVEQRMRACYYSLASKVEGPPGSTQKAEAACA
To be noted: at 0.1 µM.

In experiment [15] the target is T3, Tyrosine-protein kinase ZAP-70 (Homo sapiens). The note with it: at 1 µM.
Experiment [16] deals with Serine/threonine-protein kinase B-raf (Homo sapiens) (UniProt P15056). The note with it: at 0.1 µM.
Chain of Serine/threonine-protein kinase B-raf (Homo sapiens) (P15056 whole entry): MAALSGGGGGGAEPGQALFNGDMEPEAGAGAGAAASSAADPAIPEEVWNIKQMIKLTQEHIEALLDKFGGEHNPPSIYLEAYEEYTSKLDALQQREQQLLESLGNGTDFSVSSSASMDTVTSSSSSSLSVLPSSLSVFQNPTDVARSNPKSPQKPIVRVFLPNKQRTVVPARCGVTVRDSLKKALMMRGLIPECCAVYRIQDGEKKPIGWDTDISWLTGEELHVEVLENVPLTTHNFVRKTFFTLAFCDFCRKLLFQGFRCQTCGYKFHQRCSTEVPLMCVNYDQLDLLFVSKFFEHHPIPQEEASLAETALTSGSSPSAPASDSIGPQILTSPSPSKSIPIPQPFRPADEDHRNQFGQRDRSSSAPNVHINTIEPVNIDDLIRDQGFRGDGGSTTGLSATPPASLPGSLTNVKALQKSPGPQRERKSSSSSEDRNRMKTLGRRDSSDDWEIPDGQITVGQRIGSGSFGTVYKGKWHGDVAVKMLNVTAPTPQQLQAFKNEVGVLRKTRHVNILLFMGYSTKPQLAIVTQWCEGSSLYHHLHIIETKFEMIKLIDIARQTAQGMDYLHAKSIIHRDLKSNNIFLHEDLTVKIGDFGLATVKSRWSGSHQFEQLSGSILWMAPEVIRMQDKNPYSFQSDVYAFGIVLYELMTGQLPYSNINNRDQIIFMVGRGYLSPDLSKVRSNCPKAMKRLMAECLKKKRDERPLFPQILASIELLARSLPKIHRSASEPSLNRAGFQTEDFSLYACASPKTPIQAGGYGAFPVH
Experiment [17] shares this target. The note with it: at 1 µM.
The test system of experiment [18] is Serine/threonine-protein kinase B-raf (Homo sapiens), P15056 [V600E]. To be noted: at 0.1 µM.
Chain of Serine/threonine-protein kinase B-raf (Homo sapiens), P15056 [V600E] (P15056 whole entry V600E): as the sequence (P15056 whole entry) above, with V600E counted along it
The test system is the same in experiment [19]. The note with it: at 1 µM.
Experiment [20] concerns the target RAF proto-oncogene serine/threonine-protein kinase (Homo sapiens) (UniProt P04049). The note with it: at 0.1 µM.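 Note: values are mean CRAF kinase inhibition from profiling of the GSK Published Kinase Inhibitor Set.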

Chain of Tyrosine-protein kinase Yes (Homo sapiens) (P07947 2-543 limits assumed): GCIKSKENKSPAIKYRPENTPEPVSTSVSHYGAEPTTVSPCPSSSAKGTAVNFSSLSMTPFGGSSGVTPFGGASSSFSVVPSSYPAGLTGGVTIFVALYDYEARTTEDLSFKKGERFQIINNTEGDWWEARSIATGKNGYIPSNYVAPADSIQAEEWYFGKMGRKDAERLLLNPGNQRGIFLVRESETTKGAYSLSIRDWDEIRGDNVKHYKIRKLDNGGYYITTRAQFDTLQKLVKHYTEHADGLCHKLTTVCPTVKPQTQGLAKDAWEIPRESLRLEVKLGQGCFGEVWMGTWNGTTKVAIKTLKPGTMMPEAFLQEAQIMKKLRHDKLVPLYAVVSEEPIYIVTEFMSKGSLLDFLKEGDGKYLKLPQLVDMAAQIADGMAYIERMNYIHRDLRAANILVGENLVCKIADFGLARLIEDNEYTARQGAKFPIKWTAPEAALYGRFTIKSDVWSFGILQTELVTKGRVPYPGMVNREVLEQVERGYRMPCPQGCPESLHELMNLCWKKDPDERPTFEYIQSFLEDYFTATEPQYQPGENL
Chain of RAF proto-oncogene serine/threonine-protein kinase (Homo sapiens) (P04049 whole entry): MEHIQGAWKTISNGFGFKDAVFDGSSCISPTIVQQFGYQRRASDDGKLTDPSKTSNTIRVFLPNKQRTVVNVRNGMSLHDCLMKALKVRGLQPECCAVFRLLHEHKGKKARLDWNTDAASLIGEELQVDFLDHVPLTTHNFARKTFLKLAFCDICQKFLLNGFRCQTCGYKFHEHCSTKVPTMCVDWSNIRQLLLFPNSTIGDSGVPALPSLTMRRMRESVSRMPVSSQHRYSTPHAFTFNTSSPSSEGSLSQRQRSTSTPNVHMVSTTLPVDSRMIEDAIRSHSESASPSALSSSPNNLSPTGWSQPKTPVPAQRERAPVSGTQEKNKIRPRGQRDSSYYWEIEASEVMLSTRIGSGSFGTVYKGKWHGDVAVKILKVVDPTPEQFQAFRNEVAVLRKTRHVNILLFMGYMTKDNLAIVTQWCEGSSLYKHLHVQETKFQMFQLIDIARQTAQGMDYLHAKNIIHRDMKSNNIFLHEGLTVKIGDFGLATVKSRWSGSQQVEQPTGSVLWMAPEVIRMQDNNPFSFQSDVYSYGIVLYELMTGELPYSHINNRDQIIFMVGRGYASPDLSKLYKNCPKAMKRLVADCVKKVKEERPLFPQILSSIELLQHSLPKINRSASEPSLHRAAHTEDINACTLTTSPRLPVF
Chain of Fibroblast growth factor receptor 4 (Homo sapiens) (P22455 22-802 limits assumed): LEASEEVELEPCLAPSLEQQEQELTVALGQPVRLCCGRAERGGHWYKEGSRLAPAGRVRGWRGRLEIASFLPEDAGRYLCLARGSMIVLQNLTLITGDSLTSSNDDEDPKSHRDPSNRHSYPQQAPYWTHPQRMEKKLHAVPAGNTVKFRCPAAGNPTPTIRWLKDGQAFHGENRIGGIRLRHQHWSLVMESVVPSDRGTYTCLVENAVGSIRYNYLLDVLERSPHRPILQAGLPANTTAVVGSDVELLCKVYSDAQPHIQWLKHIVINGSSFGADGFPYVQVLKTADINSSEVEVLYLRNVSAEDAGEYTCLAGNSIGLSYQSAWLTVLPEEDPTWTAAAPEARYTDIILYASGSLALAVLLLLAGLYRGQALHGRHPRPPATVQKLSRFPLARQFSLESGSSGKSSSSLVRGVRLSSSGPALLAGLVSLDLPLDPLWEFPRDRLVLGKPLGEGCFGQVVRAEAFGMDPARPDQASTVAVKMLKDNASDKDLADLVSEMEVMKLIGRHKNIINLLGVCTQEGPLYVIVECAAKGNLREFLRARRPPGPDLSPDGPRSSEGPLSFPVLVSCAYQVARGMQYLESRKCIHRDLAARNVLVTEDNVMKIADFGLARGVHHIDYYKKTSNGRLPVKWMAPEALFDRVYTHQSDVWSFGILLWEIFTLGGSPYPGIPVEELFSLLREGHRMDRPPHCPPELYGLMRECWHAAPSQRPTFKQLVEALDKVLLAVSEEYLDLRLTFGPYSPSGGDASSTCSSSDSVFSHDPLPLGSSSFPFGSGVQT
Chain of Tyrosine-protein kinase Fgr (Homo sapiens) (P09769 2-529 limits assumed): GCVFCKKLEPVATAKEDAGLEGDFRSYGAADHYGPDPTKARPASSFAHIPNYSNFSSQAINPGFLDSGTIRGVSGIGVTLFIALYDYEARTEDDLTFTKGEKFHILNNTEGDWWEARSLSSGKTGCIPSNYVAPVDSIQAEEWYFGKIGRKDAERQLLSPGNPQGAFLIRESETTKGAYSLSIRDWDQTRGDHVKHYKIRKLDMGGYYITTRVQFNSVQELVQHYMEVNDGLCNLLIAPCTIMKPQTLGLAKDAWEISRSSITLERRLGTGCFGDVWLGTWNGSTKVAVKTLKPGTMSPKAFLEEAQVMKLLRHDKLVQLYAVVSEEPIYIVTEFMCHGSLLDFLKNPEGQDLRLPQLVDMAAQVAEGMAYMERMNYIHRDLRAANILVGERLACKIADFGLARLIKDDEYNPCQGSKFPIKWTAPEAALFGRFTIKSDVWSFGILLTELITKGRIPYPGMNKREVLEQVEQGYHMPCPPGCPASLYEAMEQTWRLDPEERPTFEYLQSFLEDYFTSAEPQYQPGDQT

As a reminder, the inhibition is the relative decrease from the control value, in per cent. As for `[O-][S+]1CCN(Cc2ccc(-c3ccc4ncnc(Nc5ccc(OCc6cccc(F)c6)c(Cl)c5)c4c3)o2)CC1`, the inhibition in [1] was 0.31%; in [2], 3.65%; in experiment [3] it was 6.21%; in experiment [4], 0.35%; in experiment [5] it was -0.47%; in [6] it was 4.64%. Further, the inhibition in [7] was 5.03%; in experiment [8], 1.35%; in [9], -4.3%; in [10], 3.67%; in [11] it was 18.8%; in experiment [12], 6.03%. Moreover, the inhibition in experiment [13] turned out to be 21.1%; in experiment [14], 0.38%; in [15], 3.57%; in experiment [16] it was 6.54%; in experiment [17], 8.02%; in experiment [18] it was 5.36%. Further, the inhibition in experiment [19] was 5.17%; in [20], -0.6%.

For `O=S(=O)(CCNCc1ccc(-c2ccc3ncnc(Nc4ccc(OCc5cccc(F)c5)c(Cl)c4)c3c2)o1)c1ccccc1`, the inhibition in experiment [1] worked out at 1.88%; in experiment [2] it was 2.78%; in experiment [3], 5.07%; in [4] it was 2.06%; in experiment [5] it was 4.7%; in experiment [6], 5.79%. For the same molecule, the inhibition in [7] was 4.97%; in experiment [8], -2.76%; in [9], -2.79%; in experiment [10], 1.84%; in experiment [11] it was 3%; in [12], 3.79%. Also, the inhibition came to 7.66% in [13]; 2.6% in experiment [14]; 1.7% in experiment [15]; 8.76% in experiment [16]; 8.78% in experiment [17]; 6.36% in experiment [18]. Besides, the inhibition in experiment [19] was 6.18%; in experiment [20], 1.16%.

`CCCN(CCS(C)(=O)=O)Cc1ccc(-c2ccc3ncnc(Nc4ccc(OCc5cccc(F)c5)c(Cl)c4)c3c2)o1`: the inhibition is 3.7% in experiment [1]; 3.69% in experiment [2]; 7.51% in experiment [3]; -1% in [4]; 1.07% in experiment [5]; 0.88% in experiment [6]. Moreover, the inhibition in [7] is 1.93%; in experiment [8], 1.48%; in [9], -0.78%; in [10] it was 2.08%; in [11], 1.99%; in [12] it was 1.86%. The inhibition is 8.75% in [13]; 1.73% in experiment [15]; 3.07% in experiment [16]; 3.72% in experiment [17]; 3.15% in [18]; 3.85% in experiment [19]. Further, the inhibition in experiment [20] was found to be 1.57%.

As to `COc1cc(N2CCN(C(C)C)CC2)ccc1Nc1nc(Nc2ccc(F)cc2C(N)=O)c2cc[nH]c2n1`, the inhibition in experiment [1] is 7.42%; in experiment [2] it was 0.9%; in experiment [3], 5.03%; in [4], -0.84%; in experiment [5], 0.61%; in experiment [6], 2.47%. Moreover, the inhibition in experiment [7] was 8.56%; in experiment [8] it was 2.42%; in experiment [9] it was -2.61%; in [10] it was 0.64%; in experiment [11] it was 2.95%; in [12], 0.75%. Also, the inhibition was 7.33% in experiment [13]; 6.3% in experiment [14]; 23.5% in experiment [15]; 2.3% in [16]; 16.1% in experiment [17]; 1.62% in [18]. Moreover, the inhibition was 13.7% in [19] and 0.33% in [20].

Take `Nc1nc(-c2ccc(F)cc2)c(-c2ccc3ncccc3n2)s1`: the inhibition in [1] was 3.47%; in experiment [2], 6.43%; in experiment [3] it was 14.1%; in [4], -0.09%; in [5], 6.56%; in experiment [6], 3.5%. Moreover, the inhibition in experiment [7] is 3.75%; in experiment [8] it was 1.18%; in experiment [9] it was -1.99%; in experiment [10], 3.01%; in [11], 2.87%; in experiment [12], 6.52%. Further, the inhibition in [13] amounted to 37.8%; in experiment [14] it was 1.91%; in experiment [15] it was 1.99%; in experiment [16], 6.57%; in experiment [17] it was 7.72%; in experiment [18], 6.41%. For the same molecule, the inhibition in experiment [19] amounted to 7.92%; in [20] it was 0.53%.

`CCn1c(-c2nonc2N)nc2cnc(Oc3cccc(NC(=O)c4ccc(N(C)C)cc4)c3)cc21`: the inhibition was -0.05% in experiment [1]; 0.55% in experiment [2]; 2.13% in experiment [4]; 4.41% in experiment [5]; 0.6% in experiment [6]; 1.09% in experiment [7]. The inhibition in experiment [8] is -1.65%; in experiment [9], -0.04%; in experiment [10], 0.1%; in experiment [11] it was 0.87%; in experiment [12] it was 0.93%; in [13], 2.45%. In addition, the inhibition was 1.81% in experiment [14]; 2.72% in experiment [15]; 1.95% in [16]; 5.71% in experiment [17]; 2.62% in experiment [18]; 6.32% in experiment [19]. In addition, the inhibition in [20] worked out at 0.85%.

As for `COc1ccc(-c2oc3ncnc(N)c3c2-c2ccc(NC(=O)Nc3cc(C(F)(F)F)ccc3F)cc2)cc1`, the inhibition is 48.5% in [1]; 17% in experiment [2]; 61% in [3]; 47.8% in [4]; 96.7% in [5]; 22.1% in experiment [6]. In addition, the inhibition in experiment [8] came to 12.7%; in experiment [9], 0.14%; in experiment [10], 8.25%; in experiment [11], 49.4%; in [12], 15.7%; in experiment [13], 80.1%. For the same molecule, the inhibition in experiment [14] came to 0.23%; in experiment [15], 4.77%; in experiment [16] it was 6.96%; in [17], 19.6%; in experiment [18], 8.1%; in [19], 23.9%. For the same molecule, the inhibition in experiment [20] turned out to be 2.02%.
